Laboratory results: PubChem BioAssay (NCATS)
Inconclusive results are not listed. A number with no mark means an inactive call. Activity calls are given as the source filed them. The call rests on the fitted dose curve; in most records, active means well fitted inhibition curve with a large enough effect; inconclusive means small, poorly fitted or top-dose-only effect; inactive means no such curve, though single readings can be large or run the other way.

System: Zika virus NS2B-NS3 protease (unlinked complex)
Assay: Primary screen GU Rhodamine qHTS for Zika virus inhibitors: Unlinked NS2B-NS3 protease assay (AID 1347159); further: nearly all actives have a fitted effect of over 60% in size; further: potency means the concentration at half of the fitted maximal effect
Conditions: Recombinant ZIKV NS2B-NS3 protease, Rhodamine110 substrate fluorescence; series mostly up to 107 µM; activity change, negative = inhibition: at the top concentration
Summary of the method: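 Noncovalent NS2B hydrophilic domain/NS3 protease complex (25 nM final) in 10 mM Tris-HCl pH 8.0, 0.01% Tween 20, preincubated 15 min with compounds (up to 114 microM), then 1.5 microM Rhodamine110 substrate. Fluorescence change over 15 min fitted to 4-parameter Hill.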
On the % scale 0 is the no-effect control and ±100 the full control effect.

| Structure (SMILES) | activity change, negative = inhibition | Potency |
| --- | --- | --- |
| Clc1ccccc1CNCC1CCC(CNCc2ccccc2Cl)CC1 (stereo not given) | 80.7% | – |
| CNc1nc(-c2ccc3c(N)n[nH]c3c2)cc(N2CC(C(=O)NC3CCCCC3)CCC2C)n1 (stereo not given) | 26.1% | – |
| CC[C@H]1OC(=O)[C@H](C)[C@@H](O[C@H]2C[C@@](C)(OC)[C@@H](O)[C@H](C)O2)[C@H](C)[C@@H](O[C@@H]2O[C@H](C)C[C@H](N(C)C)[C@H]2O)[C@](C)(O)C[C@@H](C)/C(=N/OCOCCOC)[C@H](C)[C@@H](O)[C@]1(C)O | 0% | – |
| C[C@@H](CN1CCC(n2c(=O)[nH]c3cc(Cl)ccc32)CC1)NC(=O)c1ccc2ccccc2c1 | 181% | – |
| CC1=CC(=O)[C@@]2(C(C)C)C[C@@H]12 | – | 2.51 µM (active) |
| CN(C)CC(=O)Nc1ccc2[nH]c(=O)c3ccccc3c2c1 | -2.26% | – |
| C=C1C(=O)O[C@@H]2/C=C(/C)CC3C=C(C[C@H](OC(=O)/C(C)=C\C)[C@@H]12)C(=O)O3 (stereo not given in full) | -19.5% | – |
| COc1ccc2c(c1)CN(C(=O)CCN1CCC(Cc3ccccc3)CC1)CCS2 | -0.93% [at 57.1 µM] | – |
| COc1ccc(-c2nc(-c3cc(C(F)(F)F)cc(C(F)(F)F)c3)n(Cc3ccc(C(N)=O)cc3)c2-c2ccc(OC)cc2)cc1 | -8.11% | – |
| CNc1cc(OC)c(C(=O)N[C@@H]2CCN(Cc3ccccc3)[C@@H]2C)cc1Cl | 9.11% | – |
| CC(=O)Nc1ccc(C(=O)Nc2ccccc2N)cc1 | 2.37% [at 57.1 µM] | – |
| CCOC(=O)CCC(=O)O[C@H]1[C@H](O[C@@H]2[C@@H](C)[C@H](O[C@H]3C[C@@](C)(OC)[C@@H](O)[C@H](C)O3)[C@@H](C)C(=O)O[C@H](CC)[C@@](C)(O)[C@H](O)[C@@H](C)C(=O)[C@H](C)CC2(C)O)O[C@H](C)C[C@@H]1N(C)C (stereo not given in full) | -3.78% | – |
| CCC(=O)Nc1cccc(Oc2nc(Nc3ccc(N4CCN(C)CC4)cc3OC)ncc2Cl)c1 | 47% | – |
| Cc1cc(CN)cc(C)c1NC(=O)c1ccc(-c2cc(Cl)ccc2Cl)o1 | 162% | – |
| C=C1C(=O)O[C@@H]2C[C@@]3(C)CCC[C@H](C)C3=C[C@H]12 | -6.67% | – |
| O=C(Nc1cccc(C(F)(F)F)c1)c1ccccc1NCc1ccncc1 | 1.38% | – |
| Cn1nccc1Nc1nccc(-c2ccn([C@H](CO)c3ccc(Cl)c(F)c3)c(=O)c2)n1 | 2.52% | – |
| C[N+]1(C)[C@@H]2CC[C@H]1CC(OC(=O)C(O)c1ccccc1)C2 (stereo not given in full) | 0% | – |
| CC1CCN(c2cc(NC(=O)c3ccccc3)ncn2)CC1 | -1.63% | – |
| CCOc1ccc(-c2nc(-c3cccc4c3CCC4NCCO)no2)cc1OCC (stereo not given) | 19.1% | – |
| CCC(=O)c1cc(-c2ccc(Cl)cc2)n(-c2ccc(S(N)(=O)=O)cc2)c1C | -26.5% | – |
| COc1cccc(NC[C@@H](O)Cn2c3ccc(Br)cc3c3cc(Br)ccc32)c1 | – | 44.7 µM (active) |
| COc1cc(-c2cc(-c3cccc(O)c3)cnc2N)cc(OC)c1OC | 12.1% | – |
| C[C@H](NC(=O)C(C)(C)Oc1ccc(C(F)(F)F)cn1)[C@@H](Cc1ccc(Cl)cc1)c1cccc(C#N)c1 | -13.6% | – |

System: Zika virus NS2B-NS3 protease (linked construct)
Assay: Primary screen NINDS Rhodamine qHTS for Zika virus inhibitors (AID 1347160); further: nearly all actives have a fitted effect of over 55% in size
Conditions: purified NS2B-NS3 protease, Rhodamine110 substrate fluorescence; series mostly up to 57.1 µM; activity change, negative = inhibition: at the top concentration
Summary of the method: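 Purified NS2B-NS3 protease with the NS2B hydrophilic domain joined by a flexible linker (25 nM) in 10 mM Tris-HCl pH 8.0, 0.01% Tween 20, preincubated 15 min at RT with compound; Rhodamine110 peptide substrate 1.5 µM; fluorescence change over 15 min; 4-parameter Hill fit.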

| Structure (SMILES) | activity change, negative = inhibition | outcome |
| --- | --- | --- |
| CC(=O)N1CCN([C@H]2CCN(C(=O)N(C)[C@H](C)c3cc(C(F)(F)F)cc(C(F)(F)F)c3)[C@@H](c3ccc(F)cc3C)C2)CC1 | 18.2% | – |
| C=C1C(=O)O[C@@H]2C[C@@H](C)[C@]34C[C@]5(C(=O)O[C@H]6CC(C)=C([C@H](C)CCCO)[C@H](OC(=O)C(C)CC)[C@H]65)[C@@H](C(C)=C3C[C@@H]12)[C@H]4OC(C)=O (stereo not given in full) | – | inactive [at 15.1 µM] |
| COc1ccccc1-c1c[nH]c2ncc(-c3cncc(C(=O)N(C)C)c3)cc12 | 12.2% | – |
| Fc1ccccc1CNCc1ccc(-c2ccnc3[nH]ccc23)cc1 | 71.2% | – |
| CCCCc1nc(C)c(CC(=S)N(C)C)c(=O)n1Cc1ccc(-c2ccccc2-c2nn[nH]n2)cc1 | 11.7% | – |
| Clc1ccccc1CNCC1CCC(CNCc2ccccc2Cl)CC1 (stereo not given) | 90.1% | – |
